Assay [1] deals with Lysosomal acid glucosylceramidase (Homo sapiens) (UniProt P04062). The assay can be described thus: Glucocerebrosidase-p2 (AID 348; in the data active means potency below about 10 µM; further: potency means the concentration at half of the fitted maximal effect). As to conditions: purified GBA, blue fluorogenic substrate, 40 min. The procedure, abridged: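 Compounds titrated from 0.6 nM upwards against 0.2 nM enzyme in pH 5.9 citric acid/KH2PO4, taurocholate, tween-20; blue fluorogenic substrate 80 uM, 40 min room temperature, stopped and read Ex 365/Em 440 for AC50.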
Sequence of Lysosomal acid glucosylceramidase (Homo sapiens) (P04062 whole entry, looked up): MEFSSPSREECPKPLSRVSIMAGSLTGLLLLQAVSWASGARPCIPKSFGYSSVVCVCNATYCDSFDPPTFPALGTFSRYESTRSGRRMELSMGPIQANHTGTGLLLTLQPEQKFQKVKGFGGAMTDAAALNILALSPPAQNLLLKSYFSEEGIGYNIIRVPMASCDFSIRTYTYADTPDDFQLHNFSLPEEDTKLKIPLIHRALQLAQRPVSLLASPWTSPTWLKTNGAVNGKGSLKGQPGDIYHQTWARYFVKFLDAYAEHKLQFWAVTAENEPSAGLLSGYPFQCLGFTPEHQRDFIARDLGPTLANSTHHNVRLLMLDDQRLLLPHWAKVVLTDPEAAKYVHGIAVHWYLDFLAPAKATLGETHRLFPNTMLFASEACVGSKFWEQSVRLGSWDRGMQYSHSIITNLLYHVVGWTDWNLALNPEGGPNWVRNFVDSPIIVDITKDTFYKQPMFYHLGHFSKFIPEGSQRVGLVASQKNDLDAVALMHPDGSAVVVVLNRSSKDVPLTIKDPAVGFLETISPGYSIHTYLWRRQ

A short description of assay [2]: AP1 Signaling Pathway (AID 357; active means well fitted curve in either direction with a large enough effect, not every such curve was filed as active;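 further: ME-180 reporter cells stimulated with EGF at its EC50 level; on the % scale 0 is the no-effect control and ±100 the full control effect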). As to conditions: ME-180 AP-1-bla reporter, EGF-induced, beta-lactamase ratio, 5 h; at 7.69 µM (top of the series) unless noted. In a few lines:
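Read-out was the 460nm/530nm emission ratio (excitation 405nm) after CCF4 loading for 2.5 hours at room temperature. Cells carried an AP-1-driven beta-lactamase reporter, were stimulated with EC50 EGF plus compound for 5 hours, and AC50 values came from titrations.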

Assay [3] addresses Cytochrome P450 1A2 (Homo sapiens) (UniProt P05177). In words: p450-cyp1a2 (AID 410; calls by dose curve; further: potency means the concentration at half of the fitted maximal effect). As to conditions: recombinant CYP1A2, luciferin-ME demethylation, luminescence; series mostly up to 57 µM. The procedure, abridged: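 Luminescent readout of luciferin formed from Luciferin-ME by human CYP1A2; data normalized against complete inhibition by 57 uM furafylline. Enzyme 20nM, substrate 100uM at Km, 100mM KPO4 buffer, 60 min reaction at room temperature.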

Assay [4] is described as follows: NFAT Signaling Pathway (AID 444; active means well fitted curve in either direction with a large enough effect, not every such curve was filed as active;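 further: carbachol stimulus at about its EC50 of 1 µM final; on the % scale 0 is the no-effect control and ±100 the full control effect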). The settings on record: Jurkat NFAT-bla M1, carbachol, beta-lactamase ratio, 5 h; at 7.69 µM (top of the series) unless noted. The procedure, abridged: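 Jurkat cells with NFAT-driven β-lactamase reporter and co-expressed M1 receptor, stimulated with carbachol (final 1 uM, ~EC50), compound titration, 5 h at 37 °C. CCF4 loaded 1 h at RT; 460/530 nm ratio gave %activity and AC50.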

Assay [5] in a line: Stat Signaling Pathway (AID 446; active means well fitted curve in either direction with a large enough effect, not every such curve was filed as active;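 further: ME-180 cervical cancer cells given 40 pM IL-6 alongside compound; SIE-controlled beta-lactamase reporter measured as 460/530 nm FRET emission ratio; on the % scale 0 is the no-effect control and ±100 the full control effect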). The settings on record: ME-180 SIE beta-lactamase reporter, IL-6 stimulated, 5 h; at 7.69 µM (top of the series) unless noted. The procedure, abridged: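 ME-180 cells carrying a SIE-driven beta-lactamase reporter are stimulated with 40 pM IL-6 for 5 h at 37C in the presence of compound. The 460/530 nm FRET substrate ratio is read after 2.5 h at RT. Data are normalised to 300 pM IL-6 and to 125 nM JAK inhibitor controls.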

In assay [6] the target is Glucocorticoid receptor (Homo sapiens) (UniProt P04150). The assay can be described thus: GR-GFP Redistribution (AID 450;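 active means compounds whose dose series gives a full or clear partial fitted curve of increased nuclear translocation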; further: potency means the concentration at half of the fitted maximal effect). As to conditions: U2OS GR-GFP nuclear translocation, laser cytometry, 2 h.
Sequence of Glucocorticoid receptor (Homo sapiens) (P04150 whole entry, looked up, the tested form may be a part): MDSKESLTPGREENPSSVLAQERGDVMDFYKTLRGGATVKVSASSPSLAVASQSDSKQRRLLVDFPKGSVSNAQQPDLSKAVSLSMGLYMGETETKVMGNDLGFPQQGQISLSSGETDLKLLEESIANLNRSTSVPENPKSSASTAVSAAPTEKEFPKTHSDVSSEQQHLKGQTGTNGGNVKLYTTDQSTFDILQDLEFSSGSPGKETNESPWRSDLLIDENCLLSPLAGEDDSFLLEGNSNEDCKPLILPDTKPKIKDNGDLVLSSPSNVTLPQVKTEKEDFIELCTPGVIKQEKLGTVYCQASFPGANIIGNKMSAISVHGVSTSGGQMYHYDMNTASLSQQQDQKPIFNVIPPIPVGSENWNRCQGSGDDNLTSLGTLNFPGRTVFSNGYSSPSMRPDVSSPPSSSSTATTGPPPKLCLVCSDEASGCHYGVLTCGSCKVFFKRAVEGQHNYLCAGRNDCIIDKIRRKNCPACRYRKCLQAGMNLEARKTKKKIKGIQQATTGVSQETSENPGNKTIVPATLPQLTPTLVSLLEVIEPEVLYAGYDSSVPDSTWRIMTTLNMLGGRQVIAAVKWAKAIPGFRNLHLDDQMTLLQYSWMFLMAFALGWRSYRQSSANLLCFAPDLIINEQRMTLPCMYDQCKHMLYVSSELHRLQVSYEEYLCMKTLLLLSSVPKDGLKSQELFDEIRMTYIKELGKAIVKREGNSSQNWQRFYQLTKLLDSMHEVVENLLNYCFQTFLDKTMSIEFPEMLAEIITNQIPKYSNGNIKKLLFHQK
Assay [7] has the same target. The assay can be described thus: GR-EFC Redistribution (AID 451; calls by dose curve; further: potency means the concentration at half of the fitted maximal effect). The settings on record: CHO-K1 GR-EFC translocation, beta-gal luminescence, 2 h. In a few lines: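 CHO-K1 cells expressing nuclear EA and GR-ED fragments of b-gal; compounds titrated up to 46 uM final, 2 h at 37 C. GR nuclear translocation read as complemented b-gal luminescence after 1 h RT detection.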

Assay [8] deals with Mitogen-activated protein kinase 10 (Mus musculus) (UniProt Q61831). The assay can be described thus: JNK3 AlphaScreen Assay (AID 530; active means well fitted curve in either direction with a large enough effect, not every such curve was filed as active;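 further: kinase came from lysate of stimulated human HepG2 cells; signal reports phosphorylation of biotinylated GST-cJun 1-79 at Ser73 with 10 µM ATP; on the % scale 0 is the no-effect control and ±100 the full control effect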). The settings on record: JNK3 lysate, c-Jun phosphorylation; series mostly up to 57.1 µM. In a few lines: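 Pre-activated (IL-1β/TNFα) JNK3 in HepG2 lysates phosphorylates biotin-GST-cJun(1-79), 10 uM ATP; anti-phospho-cJun(Ser73) AlphaScreen read at room temperature, pH 7.6 Tris buffer. Compounds pre-incubated 15 min as titrations.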
(Alpha assays give light when donor and acceptor beads are brought close together.)

Assay [9] deals with 3',5'-cyclic-AMP phosphodiesterase 4B (Homo sapiens) (UniProt Q07343). In words: qHTS Assay for Inhibitors of PDE-IV (AID 607; active means well fitted activation curve with a large enough effect in the main read-out, with a control signal flat, not every such curve was filed as active; further: % of control where 0% means no effect). The settings on record: HEK293 ACTOne CNG channel cells, membrane potential fluorescence; series mostly up to 22.9 µM. In a few lines: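 HEK293 ACTOne cells with CNG channel (1000/well), endogenous PDE4; membrane potential dye, compounds up to 22.9 uM final. Fluorescence Ex 535/Em 590; RO 20-1724 (100 uM final) as reference.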
Sequence of 3',5'-cyclic-AMP phosphodiesterase 4B (Homo sapiens) (Q07343 whole entry, looked up): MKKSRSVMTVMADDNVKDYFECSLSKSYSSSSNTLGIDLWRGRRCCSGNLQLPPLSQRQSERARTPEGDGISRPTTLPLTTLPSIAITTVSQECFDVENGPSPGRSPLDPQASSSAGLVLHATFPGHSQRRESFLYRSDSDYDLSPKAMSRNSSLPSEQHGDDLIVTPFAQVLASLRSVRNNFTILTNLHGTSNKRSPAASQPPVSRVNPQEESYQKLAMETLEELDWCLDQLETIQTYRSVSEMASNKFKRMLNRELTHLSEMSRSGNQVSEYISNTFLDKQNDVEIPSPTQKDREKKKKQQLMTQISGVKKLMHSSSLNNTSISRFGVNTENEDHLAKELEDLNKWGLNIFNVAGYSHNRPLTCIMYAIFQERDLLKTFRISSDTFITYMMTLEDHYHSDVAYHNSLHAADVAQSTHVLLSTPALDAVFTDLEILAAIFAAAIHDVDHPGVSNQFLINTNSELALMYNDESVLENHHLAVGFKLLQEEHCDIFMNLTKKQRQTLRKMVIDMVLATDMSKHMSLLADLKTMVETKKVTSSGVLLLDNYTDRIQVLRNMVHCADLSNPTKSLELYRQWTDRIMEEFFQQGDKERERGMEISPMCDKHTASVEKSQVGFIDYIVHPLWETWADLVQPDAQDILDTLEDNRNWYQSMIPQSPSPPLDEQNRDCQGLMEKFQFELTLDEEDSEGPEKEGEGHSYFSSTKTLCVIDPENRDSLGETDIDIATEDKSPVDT
A general note: qHTS replaces the single test concentration by a dilution series.

The nature of assay [10]: qHTS Assay for Lipid Storage Modulators (AID 1519; calls by dose curve). As to conditions: Drosophila S3 cells, BODIPY lipid droplet/cell ratio, laser cytometry, cells loaded with oleic acid; for activity change, negative = inhibition: at 57.5 µM (top of the series). The procedure, abridged:
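Cells seeded at 5,000 per well were treated with compounds over a concentration series and loaded with oleic acid (400 uM, as added). Lipid droplet fluorescence (488 nm excitation, 500-530 nm channel) was read by laser-scanning cytometry and normalized to 20 uM Triacsin C.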

Assay [11] has as its target Dual specificity protein kinase CLK4 (Homo sapiens) (UniProt Q9HAZ1). In words: qHTS Assay for Inhibitors of CDC-like Kinase 4 (Kinase-Glo Assay) (AID 1770). Further: nearly all actives have a fitted effect of over 65% in size. Further: potency means the concentration at half of the fitted maximal effect. The settings on record: recombinant Clk4, Kinase-Glo ATP depletion luminescence; series mostly up to 66.7 µM. The procedure, abridged: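 Substrate mix (RS peptide 100 uM, ATP 1 uM) dispensed, compound pinned in, then Clk4 added to 25 nM final. Incubated 4.5 h at RT; Kinase-Glo reagent added, luminescence read after 5 min.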

The target is the same in assay [12]. The assay can be described thus: qHTS Assay for Inhibitors of CDC-like Kinase 4 (ADP-Glo Assay) (AID 1771). Further: nearly all actives have a fitted effect of over 70% in size. Further: potency means the concentration at half of the fitted maximal effect. The settings on record: recombinant CLK4, ADP-Glo luminescence; series mostly up to 80 µM. In a few lines: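 Luminescence from ADP-Glo reports ADP produced by 25 nM Clk4 acting on 100 uM RS repeat peptide with 1 uM ATP over 1 hr at room temperature; residual ATP is depleted before ADP is converted to ATP for detection.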

The target of assay [13] is Ubiquitin carboxyl-terminal hydrolase 1 (Homo sapiens) (UniProt O94782). In words: Inhibitors of USP1/UAF1: Pilot qHTS (AID 504865).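 Further: rhodamine fluorescence freed from ubiquitin-rhodamine substrate followed over time; top concentration of the series differs between compounds; on the % scale 0 is the no-effect control and ±100 the full control effect; nearly all actives have a fitted effect of over 35% in size.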 As to conditions: purified USP1/UAF1, Ub-rhodamine cleavage fluorescence; series mostly up to 54.9 µM. The procedure, abridged:
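In 50mM HEPES pH 7.8 containing 0.5mM EDTA, 1mM TCEP, 0.1 mg/ml BSA and 0.01% Tween-20, 1nM USP1/UAF1 is exposed to compound for 15 min, then Ub-Rho (150nM final) is added and fluorescence is read over time.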

The nature of assay [14]: Primary qHTS for small molecule stabilizers of the endoplasmic reticulum resident proteome: Secreted ER Calcium Modulated Protein (SERCaMP) assay (AID 1508630). Further: on the % scale 0 is the no-effect control and ±100 the full control effect. The settings on record: SH-SY5Y GLuc-SERCaMP (Gaussia luciferase released on ER calcium loss) secretion, thapsigargin, luminescence; series mostly up to 38.4 µM. In a few lines:
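GLuc-SERCaMP-expressing SH-SY5Y cells, pretreated 16 h with compound, are challenged with thapsigargin to empty ER calcium stores; after 4 h, coelenterazine is added directly to the medium and luminescence is imaged.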

Assay [15] has as its target Dual specificity protein kinase CLK4 (Homo sapiens) (UniProt Q9HAZ1). The assay can be described thus: qHTS Assay for Inhibitors of CDC-like Kinase 4 (ADP-FP Assay) (AID 1795). Further: potency means the concentration at half of the fitted maximal effect; nearly all actives have a fitted effect of over 60% in size. The settings on record: Transcreener ADP fluorescence polarization; series mostly up to 50 µM. In a few lines: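 Clk4 6.25 nM; RS peptide 100 uM; ATP 1 uM; 25 mM Tris pH 7.5, 10 mM MgCl2; 1 h reaction. ADP detected via antibody/orange tracer FP displacement; TG003 positive control.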

In assay [16] the target is Cytochrome P450 3A4 (Homo sapiens) (UniProt P08684). In words: qHTS Assay for Activators of Cytochrome P450 3A4 (AID 885). Further: nearly all actives have a fitted effect of over 65% in size. The settings on record: recombinant CYP3A4, Luciferin-PPXE luminescence, 60 min; series mostly up to 57.1 µM. The procedure, abridged: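 Human CYP3A4 (20 nM) with Luciferin-PPXE at 25 uM (its KM) in 200 mM KPO4; 10 min compound preincubation, then NADPH regeneration and 60 min reaction at RT. Luciferin read by luminescence; normalized to 57 uM ketoconazole full inhibition.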
Sequence of Cytochrome P450 3A4 (Homo sapiens) (P08684 whole entry, looked up): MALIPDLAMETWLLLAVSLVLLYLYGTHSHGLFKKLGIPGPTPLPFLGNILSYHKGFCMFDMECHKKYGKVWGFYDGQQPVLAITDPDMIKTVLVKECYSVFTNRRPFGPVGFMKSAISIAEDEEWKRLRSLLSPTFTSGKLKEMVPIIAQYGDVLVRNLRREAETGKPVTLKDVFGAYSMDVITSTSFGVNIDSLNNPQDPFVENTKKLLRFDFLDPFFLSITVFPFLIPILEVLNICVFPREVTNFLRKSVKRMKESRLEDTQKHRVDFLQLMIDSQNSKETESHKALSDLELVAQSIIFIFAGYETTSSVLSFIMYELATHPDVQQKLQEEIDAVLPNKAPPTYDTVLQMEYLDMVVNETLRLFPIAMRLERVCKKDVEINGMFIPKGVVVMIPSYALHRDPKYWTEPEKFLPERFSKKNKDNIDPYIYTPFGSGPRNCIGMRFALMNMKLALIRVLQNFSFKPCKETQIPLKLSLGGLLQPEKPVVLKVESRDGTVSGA

Where [17] appears, read: measured here: cell count channel max response.
Where [18] appears, read: measured here: lipid channel max response.

Molecules are shown by their SMILES. Inconclusive results are not listed. Calls of active or inactive are those of the source. Unless noted, the call rests on the fitted dose curve; in most records, active means well fitted curve in the direction sought with a large enough effect; inconclusive means small, poorly fitted or top-dose-only effect, or another doubt; inactive means no such curve, though single readings can be large; an effect the other way counts as inactive or inconclusive.

Sequence of Ubiquitin carboxyl-terminal hydrolase 1 (Homo sapiens) (O94782 whole entry, looked up): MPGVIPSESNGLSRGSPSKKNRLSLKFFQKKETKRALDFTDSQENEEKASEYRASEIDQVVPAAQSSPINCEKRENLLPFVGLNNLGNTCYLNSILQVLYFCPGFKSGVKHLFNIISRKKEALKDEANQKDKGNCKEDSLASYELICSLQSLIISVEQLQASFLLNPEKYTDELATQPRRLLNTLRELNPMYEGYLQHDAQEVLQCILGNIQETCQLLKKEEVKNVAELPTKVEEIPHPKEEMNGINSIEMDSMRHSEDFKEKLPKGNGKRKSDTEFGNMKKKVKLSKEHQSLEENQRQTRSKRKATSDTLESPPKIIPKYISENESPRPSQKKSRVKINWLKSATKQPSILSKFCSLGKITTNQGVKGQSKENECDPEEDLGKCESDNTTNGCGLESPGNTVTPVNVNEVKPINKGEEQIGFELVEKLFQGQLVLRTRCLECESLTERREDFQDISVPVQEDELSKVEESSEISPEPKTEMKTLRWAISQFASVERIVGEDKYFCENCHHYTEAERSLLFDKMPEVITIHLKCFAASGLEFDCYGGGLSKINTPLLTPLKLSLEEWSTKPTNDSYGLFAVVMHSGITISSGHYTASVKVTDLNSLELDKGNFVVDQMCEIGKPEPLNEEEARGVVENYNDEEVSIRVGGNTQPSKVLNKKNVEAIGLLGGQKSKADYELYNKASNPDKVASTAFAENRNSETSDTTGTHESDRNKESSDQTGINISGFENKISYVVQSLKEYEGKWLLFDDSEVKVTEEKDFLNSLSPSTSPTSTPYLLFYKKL
Sequence of Dual specificity protein kinase CLK4 (Homo sapiens) (Q9HAZ1 whole entry, looked up): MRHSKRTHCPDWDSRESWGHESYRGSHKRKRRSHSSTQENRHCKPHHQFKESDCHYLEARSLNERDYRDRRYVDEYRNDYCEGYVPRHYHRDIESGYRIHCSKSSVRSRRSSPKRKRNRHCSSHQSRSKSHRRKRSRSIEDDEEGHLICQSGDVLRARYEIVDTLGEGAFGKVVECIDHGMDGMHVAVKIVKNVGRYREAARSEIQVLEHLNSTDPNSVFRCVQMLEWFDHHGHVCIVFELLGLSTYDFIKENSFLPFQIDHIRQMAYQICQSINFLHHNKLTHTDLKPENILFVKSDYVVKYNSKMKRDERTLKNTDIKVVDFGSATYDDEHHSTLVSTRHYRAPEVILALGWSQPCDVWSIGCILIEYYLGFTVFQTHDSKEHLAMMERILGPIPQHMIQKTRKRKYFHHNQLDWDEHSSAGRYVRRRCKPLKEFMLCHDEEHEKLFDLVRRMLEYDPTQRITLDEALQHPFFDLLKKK
Sequence of Cytochrome P450 1A2 (Homo sapiens) (P05177 whole entry, looked up): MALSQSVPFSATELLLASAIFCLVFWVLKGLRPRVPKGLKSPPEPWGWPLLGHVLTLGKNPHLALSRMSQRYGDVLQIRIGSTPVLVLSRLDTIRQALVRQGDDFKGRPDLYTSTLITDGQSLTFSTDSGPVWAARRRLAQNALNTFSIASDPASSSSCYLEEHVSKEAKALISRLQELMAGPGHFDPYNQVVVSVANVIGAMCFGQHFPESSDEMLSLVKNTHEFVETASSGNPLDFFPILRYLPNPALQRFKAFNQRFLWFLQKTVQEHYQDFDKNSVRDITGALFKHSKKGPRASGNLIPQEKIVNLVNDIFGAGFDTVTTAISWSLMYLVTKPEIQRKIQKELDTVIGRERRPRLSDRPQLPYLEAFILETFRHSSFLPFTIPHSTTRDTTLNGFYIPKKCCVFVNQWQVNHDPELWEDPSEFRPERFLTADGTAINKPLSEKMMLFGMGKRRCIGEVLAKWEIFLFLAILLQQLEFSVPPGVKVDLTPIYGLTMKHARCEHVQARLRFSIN

Turning to `CNc1cc(-c2ccccc2CN(C)C)ncn1`, the Potency in [1] was > 11.4 µM (inactive); in [3] it was 31.6 µM (active); in [6], > 46 µM (inactive); in assay [7], > 46 µM (inactive). The activity change, negative = inhibition is 6.89% (inactive) in assay [2], -0.773% (inactive) in assay [4] and 2.26% (inactive) in assay [10]. Further, the activity, negative = inhibition in assay [5] is -3.02% (inactive). Also, the call in assay [8] was inactive. For the same compound, the Potency result in [9], in assay [11], in assay [12], in assay [13] and in assay [14] was “inactive” in each case. Also, the results for the max response in assay [10] (setting [17]) and in assay [10] (setting [18]) were 7.6% and 8.03%, respectively.

For `c1cncc(-c2cncnc2NC2CCNCC2)c1`, the Potency in [1] is > 11.4 µM (inactive); in [3], 12.6 µM (active); in assay [6] it was > 46 µM (inactive); in assay [7], > 46 µM (inactive). Further, the activity change, negative = inhibition is 11.1% (inactive) in assay [2] and 6.71% (inactive) in assay [10]. Besides, the activity, negative = inhibition in assay [5] was 5.17% (inactive). Besides, in [8], the outcome was inactive. Besides, the Potency result in [9], in assay [11], in [12], in assay [13] and in assay [14] was “inactive” each time. Moreover, the max response in assay [10] (setting [17]) turned out to be 15.6%; in assay [10] (setting [18]), 20%.

For `Cc1cnc(CNc2cc(-c3cccc(NS(C)(=O)=O)c3)ncn2)cn1`, the Potency in assay [1] was > 11.4 µM (inactive); in [6] it was > 46 µM (inactive); in [7], > 46 µM (inactive); in assay [11], 25.1 µM (active); in [12], 15.8 µM (active). Further, the activity change, negative = inhibition in assay [2] is 20.7% (inactive); in assay [4] it was -0.447% (inactive); in assay [10] it was 5.3% (inactive). Moreover, the activity, negative = inhibition in assay [5] is -0.385% (inactive). Besides, the compound was classed as inactive in assay [8]. The Potency entry in assay [9], in assay [13] and in assay [14] was “inactive” throughout. In addition, the max response in assay [10] (setting [17]) was 37.3%; in [10] (setting [18]), 40.2%.

As for `COc1cccc(-c2ccc3ncnc(NCc4ccccc4)c3c2)c1`, the Potency was > 46 µM (inactive) in [6]; > 46 µM (inactive) in assay [7]; 2 µM (active) in [11]; 2.24 µM (active) in assay [12]; 0.794 µM (active) in [15]. For the same compound, the result in [8] was inactive. Besides, the Potency result in assay [9], in assay [13] and in assay [14] was “inactive” throughout. Besides, in assay [10], the activity change, negative = inhibition is -5.64% (inactive). Also, the values for the max response in assay [10] (setting [17]) and in [10] (setting [18]) were -2.9% and -10.2%, respectively.

`CS(=O)(=O)Nc1cccc(-c2ccc3ncnc(NCCN4CCOCC4)c3c2)c1`: the Potency in assay [1] is > 11.4 µM (inactive); in assay [3], 25.1 µM (active); in [6], > 46 µM (inactive); in assay [7], > 46 µM (inactive); in assay [11], 8.91 µM (active); in assay [12], 8.91 µM (active). Moreover, the activity change, negative = inhibition in assay [2] is -17.6% (inactive); in assay [10], -0.458% (inactive). In addition, the activity, negative = inhibition in assay [5] is 2.22% (inactive). The compound was classed as inactive in assay [8]. In addition, the Potency result in assay [9], in assay [16], in assay [13] and in [14] was “inactive” in each case. Further, the max response is -4.37% in assay [10] (setting [17]) and -8.3% in [10] (setting [18]).

In the case of `Cc1cnc(CNc2ncncc2-c2cccnc2)cn1`, the values for the Potency in [1], in assay [6] and in [7] were > 11.4 µM (inactive), > 46 µM (inactive) and > 46 µM (inactive), respectively. Moreover, the activity change, negative = inhibition in assay [2] was 12.8% (inactive); in [4], -0.272% (inactive); in assay [10] it was 5.94% (inactive). Further, the activity, negative = inhibition in assay [5] is 0.806% (inactive). In addition, the call in [8] was inactive. The Potency entry in assay [9], in assay [11], in assay [12], in assay [13] and in assay [14] was “inactive” throughout. For the same compound, the max response is 29.4% in assay [10] (setting [17]) and 33.4% in assay [10] (setting [18]).
